Out of some 5,500 compounds screened, about 2,000 (36%) were called active. Inconclusive results (about 18%) are left out. Cut-off read from the data, not from the text of the source: active = normalized growth mostly below about 0.91 (no sharp cut-off); inconclusive = no clear call, values can overlap the other calls; inactive = mostly above about 0.92. The list shows a part of the results.
Assay: chemical genetic growth profiling, strain panel (AID 1159580);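 note: tested at 20 µM; growth read once vehicle control cultures reached saturation at 30 °C; 1 = growth at the plate median or of vehicle wells; lower values mean less growth of the strain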
Settings: S. cerevisiae deletion strains, growth OD

Measured: normalized growth

CCCc1nc(C)c2c(=O)[nH]c(-c3cc(S(=O)(=O)N4CCN(CC)CC4)ccc3OCC)nn12
inactive: locus YAL021C, strain ccr4, active compounds read low 0.961 | locus YAL026C, strain drs2, active compounds read low 0.944 | locus YAL030W, strain snc1, active compounds read low 0.947 | locus YBL061C, strain skt5, active compounds read low 0.979 | locus YBR009C, strain hhf1, active compounds read low 0.975 | locus YBR023C, strain chs3, active compounds read low 0.974 | locus YBR171W, strain sec66, active compounds read low 0.967 | locus YBR231C, strain swc5, active compounds read low 0.97 | locus YBR279W, strain paf1, active compounds read low 0.981 | locus YCL011C, strain gbp2, active compounds read low 0.974 | locus YCL016C, strain dcc1, active compounds read low 0.974 | locus YCL061C, strain MRC1, active compounds read low 0.952 | locus YCL069W, strain vba3, active compounds read low 0.988 | locus YCR088W, strain abp1, active compounds read low 0.98 | locus YDL005C, strain med2, active compounds read low 0.98 | locus YDL040C, strain nat1, active compounds read low 0.985 | locus YDR001C, strain nth1, active compounds read low 0.964 | locus YDR069C, strain doa4, active compounds read low 0.951 | locus YDR137W, strain rgp1, active compounds read low 0.915 | locus YDR159W, strain sac3, active compounds read low 0.93 | locus YDR195W, strain ref2 0.938 | locus YDR297W, strain sur2, active compounds read low 0.984 | locus YDR334W, strain swr1, active compounds read low 0.913 | locus YDR335W, strain msn5, active compounds read low 0.97 | locus YDR392W, strain spt3, active compounds read low 0.964 | locus YEL003W, strain gim4, active compounds read low 0.969 | locus YEL037C, strain rad23, active compounds read low 0.985 | locus YEL061C, strain CIN8 (second series), active compounds read low 0.973 | locus YER015W, strain faa2, active compounds read low 0.983 | locus YER016W, strain bim1, active compounds read low 0.973 | locus YER111C, strain swi4, active compounds read low 0.972 | locus YER155C, strain BEM2 (second series), active compounds read low 0.945 | locus YFR010W, strain ubp6, active compounds read low 0.943 | locus YGL167C, strain pmr1, active compounds read low 0.957 | locus YGL173C, strain kem1, active compounds read low 0.949 | locus YGL227W, strain vid30, active compounds read low 0.965 | locus YGL240W, strain doc1, active compounds read low 0.921 | locus YGL253W, strain hxk2, active compounds read low 0.971 | locus YHR013C, strain ard1, active compounds read low 0.931 | locus YHR027C, strain rpn1, active compounds read low 0.942 | locus YHR030C, strain SLT2, active compounds read low 1.08 | locus YHR079C, strain IRE1, active compounds read low 1.07 | locus YHR142W, strain chs7, active compounds read low 0.971 | locus YJL092W, strain hpr5, active compounds read low 0.96 | locus YJL095W, strain BCK1 (second series), active compounds read low 0.974 | locus YJL095W, strain BCK1, active compounds read low 1.01 | locus YJL115W, strain asf1, active compounds read low 0.943 | locus YJL129C, strain trk1, active compounds read low 0.969 | locus YJL154C, strain vps35, active compounds read low 0.97 | locus YJL164C, strain tpk1, active compounds read low 0.948 | locus YJL166W, strain qcr8, active compounds read low 0.969 | locus YJL187C, strain SWE1, active compounds read low 0.972 | locus YJR066W, strain TOR1, active compounds read low 0.979 | locus YKL160W, strain elf1, active compounds read low 0.987 | locus YKR026C, strain gcn3, active compounds read low 0.973 | locus YKR091W, strain srl3, active compounds read low 0.977 | locus YLL001W, strain dnm1, active compounds read low 0.973 | locus YLL026W, active compounds read low 0.947 | locus YLL041C, strain sdh2, active compounds read low 0.96 | locus YLR027C, strain aat2, active compounds read low 0.953 | locus YLR113W, strain HOG1, active compounds read low 0.997 | locus YLR221C, strain rsa3, active compounds read low 0.978 | locus YLR258W, strain gsy2, active compounds read low 0.983 | locus YLR262C, strain YPT6 (second series), active compounds read low 0.979 | locus YLR320W, strain mms22, active compounds read low 0.964 | locus YLR342W, strain FKS1, active compounds read low 0.98 | locus YLR357W, strain rsc2, active compounds read low 0.937 | locus YLR370C, strain arc18, active compounds read low 0.966 | locus YLR384C, strain iki3, active compounds read low 0.95 | locus YML120C, strain ndi1, active compounds read low 0.981 | locus YMR058W, strain fet3, active compounds read low 0.954 | locus YMR125W, strain sto1, active compounds read low 0.969 | locus YMR129W, active compounds read low 0.981 | locus YMR205C, strain PFK2, active compounds read low 0.944 | locus YMR231W, strain pep5, active compounds read low 0.978 | locus YNL071W, strain lat1, active compounds read low 0.988 | locus YNL183C, strain NPR1, active compounds read low 0.967 | locus YNL209W, strain ssb2, active compounds read low 0.978 | locus YNL248C, strain rpa49, active compounds read low 0.966 | locus YNL322C, strain KRE1 (second series), active compounds read low 0.956 | locus YNR049C, strain mso1, active compounds read low 0.967 | locus YOR001W, strain rrp6, active compounds read low 0.956 | locus YOR070C, strain gyp1, active compounds read low 0.983 | locus YOR080W, strain dia2, active compounds read low 0.967 | locus YOR083W, strain WHI5, active compounds read low 0.946 | locus YOR106W, strain vam3, active compounds read low 0.955 | locus YOR231W, strain MKK1, active compounds read low 1.05 | locus YOR265W, strain rbl2, active compounds read low 0.98 | locus YOR270C, strain vph1, active compounds read low 0.992 | locus YOR290C, strain snf2, active compounds read low 0.938 | locus YPL051W, strain arl3, active compounds read low 0.975 | locus YPL078C, strain atp4, active compounds read low 0.97 | locus YPL106C, strain sse1, active compounds read low 0.868 | locus YPL240C, strain hsp82, active compounds read low 0.973 | locus YPL256C, strain CLN2, active compounds read low 1.09

Reference: PubChem BioAssay AID1159580 (chemical genetic matrix, 2015)
